Of roughly 8,800 targets only a part is listed; those with a hit were picked by preference. About 0.5% of all pairs of compound and target were hits.
What follows are targets tested with CC(C)(O)CC(=O)NCCn1ccc2ncnc(Nc3ccc(Oc4cccc(C(F)(F)F)c4)c(Cl)c3)c21 (assay: log2 fold change, soluble protein after heating vs DMSO (PISA); higher = thermal stabilisation; K562 lysate, 10 uM; active = over 0.2 and 3.5 SD of the protein, either way, in both replicates (recomputed)).
In short: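 Following dounce homogenisation of K562 pellets in PBS pH 7.4 with 1 mM MgCl2, crude extract at 1 mg/mL protein was incubated for 30 min with 10 μM compound. Aliquots were then heated for 3 min over 48°C-58°C and pooled, NP-40 was added to 0.5% at 4°C, and soluble protein was recovered as the supernatant at 21,000xg for 90 min. Channel-sum-equalised TMTpro 16plex LC-MS/MS quantified this protein. Each value, from duplicates, is a log-two fold change in thermal stability relative to solvent controls.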

Sequence of UniProt Q13595 (Q13595 whole entry, looked up): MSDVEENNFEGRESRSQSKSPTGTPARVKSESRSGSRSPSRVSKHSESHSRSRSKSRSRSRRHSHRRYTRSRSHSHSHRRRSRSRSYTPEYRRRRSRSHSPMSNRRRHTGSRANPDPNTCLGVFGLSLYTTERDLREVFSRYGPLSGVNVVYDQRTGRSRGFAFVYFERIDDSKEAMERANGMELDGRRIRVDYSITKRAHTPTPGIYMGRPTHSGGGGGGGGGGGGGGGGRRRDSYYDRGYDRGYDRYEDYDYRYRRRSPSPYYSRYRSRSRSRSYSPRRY
Sequence of UniProt Q5U3C3 (Q5U3C3 whole entry, looked up): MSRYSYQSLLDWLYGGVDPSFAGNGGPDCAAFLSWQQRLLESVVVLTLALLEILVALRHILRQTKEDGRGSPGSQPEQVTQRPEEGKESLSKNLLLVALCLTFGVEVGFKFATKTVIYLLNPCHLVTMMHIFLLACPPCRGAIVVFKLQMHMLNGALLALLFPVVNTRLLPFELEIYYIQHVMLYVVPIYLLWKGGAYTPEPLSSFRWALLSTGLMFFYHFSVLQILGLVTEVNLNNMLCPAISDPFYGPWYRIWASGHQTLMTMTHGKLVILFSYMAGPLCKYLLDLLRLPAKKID
Sequence of UniProt Q9P0S9 (Q9P0S9 whole entry, looked up): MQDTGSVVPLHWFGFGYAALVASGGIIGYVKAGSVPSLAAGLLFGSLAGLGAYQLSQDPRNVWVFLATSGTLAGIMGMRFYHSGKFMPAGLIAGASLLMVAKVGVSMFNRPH
Sequence of UniProt Q8WUH2 (Q8WUH2 whole entry, looked up): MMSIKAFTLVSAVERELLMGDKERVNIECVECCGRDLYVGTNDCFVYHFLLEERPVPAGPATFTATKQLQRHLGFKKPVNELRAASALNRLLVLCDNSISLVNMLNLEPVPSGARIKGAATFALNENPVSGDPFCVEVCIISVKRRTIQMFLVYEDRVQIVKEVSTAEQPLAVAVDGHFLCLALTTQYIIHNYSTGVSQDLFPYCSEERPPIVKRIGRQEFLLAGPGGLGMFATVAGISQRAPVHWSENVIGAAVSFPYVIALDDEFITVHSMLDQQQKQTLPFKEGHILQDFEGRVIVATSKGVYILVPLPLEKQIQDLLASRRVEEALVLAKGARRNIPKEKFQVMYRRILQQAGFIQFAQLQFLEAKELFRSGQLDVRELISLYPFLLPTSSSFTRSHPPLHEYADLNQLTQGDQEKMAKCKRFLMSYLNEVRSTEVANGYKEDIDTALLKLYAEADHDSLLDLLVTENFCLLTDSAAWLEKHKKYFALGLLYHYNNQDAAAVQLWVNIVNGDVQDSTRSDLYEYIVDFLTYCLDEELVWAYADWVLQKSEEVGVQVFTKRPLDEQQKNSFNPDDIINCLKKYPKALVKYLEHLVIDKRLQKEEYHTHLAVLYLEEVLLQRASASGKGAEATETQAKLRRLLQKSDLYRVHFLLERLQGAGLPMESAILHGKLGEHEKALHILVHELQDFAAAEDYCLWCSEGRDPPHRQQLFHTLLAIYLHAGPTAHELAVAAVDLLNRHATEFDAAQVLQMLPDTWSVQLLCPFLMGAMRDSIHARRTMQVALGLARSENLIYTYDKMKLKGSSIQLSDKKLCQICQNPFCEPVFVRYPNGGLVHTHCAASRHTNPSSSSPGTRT
Sequence of UniProt Q7Z3V4 (Q7Z3V4 whole entry, looked up): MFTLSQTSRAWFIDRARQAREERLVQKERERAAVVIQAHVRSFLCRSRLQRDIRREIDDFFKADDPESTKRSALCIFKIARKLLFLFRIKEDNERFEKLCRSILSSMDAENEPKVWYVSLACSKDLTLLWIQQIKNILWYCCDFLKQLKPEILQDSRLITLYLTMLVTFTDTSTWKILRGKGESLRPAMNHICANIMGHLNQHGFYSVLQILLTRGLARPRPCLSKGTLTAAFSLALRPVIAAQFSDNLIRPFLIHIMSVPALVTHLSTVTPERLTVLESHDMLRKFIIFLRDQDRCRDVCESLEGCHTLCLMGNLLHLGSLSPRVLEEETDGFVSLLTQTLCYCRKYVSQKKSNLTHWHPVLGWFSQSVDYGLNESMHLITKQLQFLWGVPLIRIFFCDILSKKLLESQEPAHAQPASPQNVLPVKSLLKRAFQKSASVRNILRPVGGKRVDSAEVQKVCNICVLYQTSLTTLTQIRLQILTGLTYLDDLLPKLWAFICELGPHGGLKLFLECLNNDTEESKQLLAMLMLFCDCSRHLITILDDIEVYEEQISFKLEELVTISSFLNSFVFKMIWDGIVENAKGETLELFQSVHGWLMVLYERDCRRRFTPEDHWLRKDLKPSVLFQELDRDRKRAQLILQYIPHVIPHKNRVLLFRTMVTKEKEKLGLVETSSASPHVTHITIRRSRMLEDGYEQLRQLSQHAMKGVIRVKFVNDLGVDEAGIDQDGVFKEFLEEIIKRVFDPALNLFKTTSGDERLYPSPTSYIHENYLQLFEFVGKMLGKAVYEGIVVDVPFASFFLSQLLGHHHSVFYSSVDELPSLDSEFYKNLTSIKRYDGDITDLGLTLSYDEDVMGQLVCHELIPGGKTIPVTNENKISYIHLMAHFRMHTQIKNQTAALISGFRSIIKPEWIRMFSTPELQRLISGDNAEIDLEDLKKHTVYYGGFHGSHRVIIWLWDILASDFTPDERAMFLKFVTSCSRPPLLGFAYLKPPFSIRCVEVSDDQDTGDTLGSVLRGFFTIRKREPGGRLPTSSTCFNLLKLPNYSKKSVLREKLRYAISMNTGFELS
Sequence of UniProt Q969Z0 (Q969Z0 whole entry, looked up): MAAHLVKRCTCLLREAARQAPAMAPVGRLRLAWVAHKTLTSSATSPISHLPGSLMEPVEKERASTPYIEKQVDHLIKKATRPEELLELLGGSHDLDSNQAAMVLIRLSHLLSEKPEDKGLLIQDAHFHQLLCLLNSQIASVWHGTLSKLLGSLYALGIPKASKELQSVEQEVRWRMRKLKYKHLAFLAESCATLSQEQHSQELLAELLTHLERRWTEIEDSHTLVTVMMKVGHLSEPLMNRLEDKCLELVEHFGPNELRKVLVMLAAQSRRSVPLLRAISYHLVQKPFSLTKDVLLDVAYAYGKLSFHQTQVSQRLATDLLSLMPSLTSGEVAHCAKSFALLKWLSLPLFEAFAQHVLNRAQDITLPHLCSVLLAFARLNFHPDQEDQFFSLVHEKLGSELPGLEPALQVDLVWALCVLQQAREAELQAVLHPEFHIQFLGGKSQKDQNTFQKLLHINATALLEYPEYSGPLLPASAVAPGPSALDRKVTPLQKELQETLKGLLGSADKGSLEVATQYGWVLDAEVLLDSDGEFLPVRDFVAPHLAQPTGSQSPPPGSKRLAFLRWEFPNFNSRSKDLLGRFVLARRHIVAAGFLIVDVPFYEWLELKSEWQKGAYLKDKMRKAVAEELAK
Sequence of UniProt Q9H892 (Q9H892 whole entry, looked up): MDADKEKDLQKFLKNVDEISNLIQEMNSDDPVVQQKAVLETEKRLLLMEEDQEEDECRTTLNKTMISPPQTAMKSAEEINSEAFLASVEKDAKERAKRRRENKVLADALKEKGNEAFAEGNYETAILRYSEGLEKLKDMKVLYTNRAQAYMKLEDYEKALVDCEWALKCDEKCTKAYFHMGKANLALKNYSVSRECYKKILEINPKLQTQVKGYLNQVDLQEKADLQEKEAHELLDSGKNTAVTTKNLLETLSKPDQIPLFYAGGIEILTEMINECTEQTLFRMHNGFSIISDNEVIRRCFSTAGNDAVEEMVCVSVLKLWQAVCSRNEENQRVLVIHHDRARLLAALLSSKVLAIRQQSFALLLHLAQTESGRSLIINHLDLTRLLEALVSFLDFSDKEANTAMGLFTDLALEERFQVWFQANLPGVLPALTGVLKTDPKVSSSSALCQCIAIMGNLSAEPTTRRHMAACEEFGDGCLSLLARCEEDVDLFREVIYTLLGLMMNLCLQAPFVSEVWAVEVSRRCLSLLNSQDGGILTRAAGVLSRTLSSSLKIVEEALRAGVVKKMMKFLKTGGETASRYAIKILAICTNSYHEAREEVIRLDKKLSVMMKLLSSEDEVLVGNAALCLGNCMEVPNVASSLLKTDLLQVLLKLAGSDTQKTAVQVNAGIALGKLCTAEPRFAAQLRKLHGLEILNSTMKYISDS
Sequence of UniProt Q6NXR4 (Q6NXR4 whole entry, looked up): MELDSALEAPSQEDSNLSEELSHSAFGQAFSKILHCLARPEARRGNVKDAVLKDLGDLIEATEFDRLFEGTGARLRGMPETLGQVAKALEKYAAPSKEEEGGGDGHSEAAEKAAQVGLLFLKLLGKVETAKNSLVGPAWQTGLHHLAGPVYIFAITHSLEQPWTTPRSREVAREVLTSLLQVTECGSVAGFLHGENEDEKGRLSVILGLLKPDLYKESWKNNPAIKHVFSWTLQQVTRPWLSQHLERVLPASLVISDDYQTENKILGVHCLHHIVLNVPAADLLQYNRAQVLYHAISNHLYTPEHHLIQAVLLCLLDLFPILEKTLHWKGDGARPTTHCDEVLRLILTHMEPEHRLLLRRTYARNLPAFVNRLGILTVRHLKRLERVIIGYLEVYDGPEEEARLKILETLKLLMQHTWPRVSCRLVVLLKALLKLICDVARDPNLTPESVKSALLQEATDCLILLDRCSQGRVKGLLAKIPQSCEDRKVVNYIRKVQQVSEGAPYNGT
Sequence of UniProt P67936 (P67936 whole entry, looked up): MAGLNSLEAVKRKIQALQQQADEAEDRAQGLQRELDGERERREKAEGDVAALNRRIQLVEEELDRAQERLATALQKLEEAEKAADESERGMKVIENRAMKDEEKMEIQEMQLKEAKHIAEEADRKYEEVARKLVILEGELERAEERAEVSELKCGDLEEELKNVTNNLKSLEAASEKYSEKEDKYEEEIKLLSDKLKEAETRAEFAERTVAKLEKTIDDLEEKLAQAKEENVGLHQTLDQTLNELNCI
Sequence of UniProt O95857 (O95857 whole entry, looked up): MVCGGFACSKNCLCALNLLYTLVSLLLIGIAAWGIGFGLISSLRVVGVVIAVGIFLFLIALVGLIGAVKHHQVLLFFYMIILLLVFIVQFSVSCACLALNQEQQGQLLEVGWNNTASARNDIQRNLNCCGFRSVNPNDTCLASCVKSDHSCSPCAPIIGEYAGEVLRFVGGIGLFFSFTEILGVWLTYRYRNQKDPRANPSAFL

log2 fold change, inactive:
TOR3A (UniProt Q9H497) -0.017
TRAF2 isoform 2 (UniProt Q12933) -0.022
TBRG4 (UniProt Q969Z0) -0.023
TBL3 (UniProt Q12788) 0.001
UBE3B (UniProt Q7Z3V4) -0.074
TRA2A (UniProt Q13595) -0.013
TJP1 isoform 2 (UniProt Q07157) -0.041
TPM4 isoform 2 (UniProt P67936) 0.032
TUBGCP3 (UniProt Q96CW5) 0.045
TGOLN2 isoform 7 (UniProt O43493) -0.058
TSPAN13 (UniProt O95857) -0.044
TIMELESS (UniProt Q9UNS1) -0.053
TRMT2A (UniProt Q8IZ69) -0.005
TTC12 isoform 2 (UniProt Q9H892) 0.128
TMPO (UniProt P42167) -0.001
TBK1 (UniProt Q9UHD2) -0.035
TGFBRAP1 (UniProt Q8WUH2) 0.025
TMEM14C (UniProt Q9P0S9) -0.077
TMEM164 (UniProt Q5U3C3) -0.252
TPM3 (UniProt P06753) 0.022
TTI2 (UniProt Q6NXR4) -0.062
TBC1D23 (UniProt Q9NUY8) -0.021
